Source: PubChem (The Scripps Research Institute Molecular Screening Center)
DAX1 inh-1 – inhibitors of DAX1 repression of SF-1 activated StAR promoter. HEK293T StAR-luciferase reporter, SF-1/DAX-1 repression relief. inhibition, % at 6.8 µM. 370,000 compounds, 1.1% hits;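 active means inhibition above the mean over all tested compounds plus 3 SD, cut at about 3.6% in these data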;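 further: 0% = DAX-1 cells with DMSO and 100% = cells lacking DAX-1 with DMSO; higher inhibition means more luminescence from relief of DAX-1 repression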
hgDAF12 agonist – hgDAF-12 agonism, primary luciferase screen; HEK293 GAL4-hgDAF12 UAS-luciferase reporter, agonist luminescence; normalized to butyrate control; activation, % at 6.8 µM; 370,000 compounds, 1.8% hits; AID 687014;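 active means activation above a cutoff set at the mean of all screened compounds plus 3 SD, cut at about 10% in these data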;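 further: 0% = DMSO wells and 100% = sodium butyrate wells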
hcDAF12 agonist – H. contortus DAF-12 activation, primary screen; HEK293 hcDAF-12 lit1-tk-luc reporter, luminescence; 0% DMSO, 100% Δ7-dafachronic acid; activation, % at 6.8 µM; 370,000 compounds, 1.4% hits;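 active means activation above the mean of all tested compounds plus 3 SD, cut at about 5.5% in these data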;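 further: 100% = response to 3 µM Δ7-dafachronic acid high control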
ssDAF-12 act – activators of S. stercoralis DAF-12 nuclear receptor | HEK293 ssDAF-12/GRIP1 lit1-tk-luc reporter, luminescence; % of 3 µM dafachronic acid response | activation, % at 6.8 µM | 370,000 compounds, 1% hits;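 active means activation above the mean over all tested compounds plus 3 SD, cut at about 0.9% in these data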;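 further: 0% = DMSO-only wells and 100% = 3 µM delta7-dafachronic acid wells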
DAX1 inh-2 – inhibits human nuclear receptor DAX1; inhibition, % at 6.75 µM; 340,000 compounds, 0.99% hits; P51843; HEK293 Gal4-DAX1 luciferase reporter, luminescence;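 active means inhibition above the mean over all tested compounds plus 3 SD, cut at about 4.2% in these data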;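 further: 0% = DAX1-transfected cells with DMSO and 100% = empty-vector control cells with DMSO; inhibition shows as a rise in luminescence from relieved DAX1 repression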
Target sequence (P51843 207-470 limits assumed): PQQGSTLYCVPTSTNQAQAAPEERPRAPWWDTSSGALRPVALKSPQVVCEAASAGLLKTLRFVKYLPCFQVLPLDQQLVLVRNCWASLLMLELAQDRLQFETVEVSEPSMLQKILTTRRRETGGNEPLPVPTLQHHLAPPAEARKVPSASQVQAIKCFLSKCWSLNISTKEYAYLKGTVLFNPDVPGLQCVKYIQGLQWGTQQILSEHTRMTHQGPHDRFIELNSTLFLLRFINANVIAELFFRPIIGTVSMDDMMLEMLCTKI
DAX1 conf – confirmation of human DAX1 (NR0B1) inhibitors; inhibition, % at 6.8 µM; HEK293T StAR-promoter luciferase reporter, SF-1/DAX-1 repression; shares compounds with DAX1 inh-1; 2,400 compounds, 87% hits;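 active means inhibition above the average of every tested compound plus 3 SD, cut at about 3.8% in these data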;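 further: 0% = DAX-1 cells with DMSO and 100% = no DAX-1 control cells with DMSO; active compounds raise luminescence by relieving repression of the StAR reporter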
SF1 AF2mut Luc – nonselective inhibitor or artifact in SF-1 mutant DAX1 counter-screen; HEK293 StAR-luciferase, SF-1 AF2 mutant, luminescence; 2,400 compounds, 78% hits; shares compounds with DAX1 inh-1; inhibition, % at 6.8 µM;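 active means inhibition above the mean of all tested compounds plus 3 SD, cut at about 3% in these data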;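 further: 0% = DAX-1 transfected cells with DMSO and 100% = cells without DAX-1 with DMSO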
LXR ag – counter-screen for hcDAF-12 agonists: agonists of human LXR-beta. AID 743027. HEK293 Gal4-LXR tk-luc reporter, luminescence, 24 h; normalized: DMSO 0%, positive control 100%. shares compounds with hcDAF12 agonist. activation, % at 6.8 µM. 3,400 tested, under 10 active;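 active means mean percent activation of the reporter above a cutoff set as the average over tested compounds plus their standard deviation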
Target sequence (P55055 whole entry, looked up, the tested form may be a part): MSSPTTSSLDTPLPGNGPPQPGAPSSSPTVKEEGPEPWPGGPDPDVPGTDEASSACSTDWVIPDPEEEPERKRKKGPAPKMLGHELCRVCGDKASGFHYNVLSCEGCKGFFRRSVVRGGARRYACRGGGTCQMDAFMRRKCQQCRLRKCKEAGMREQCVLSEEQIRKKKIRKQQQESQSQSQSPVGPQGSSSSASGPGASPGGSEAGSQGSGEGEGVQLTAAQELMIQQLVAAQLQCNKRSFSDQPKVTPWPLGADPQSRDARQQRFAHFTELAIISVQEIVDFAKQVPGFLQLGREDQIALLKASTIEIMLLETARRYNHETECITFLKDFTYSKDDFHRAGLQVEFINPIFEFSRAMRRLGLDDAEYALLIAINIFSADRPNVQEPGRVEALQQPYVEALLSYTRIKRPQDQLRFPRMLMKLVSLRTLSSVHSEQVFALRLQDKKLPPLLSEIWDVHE
hcDAF12 conf – confirmation of H. contortus DAF-12 agonists. shares compounds with hcDAF12 agonist. HEK293 hcDAF-12 lit1-tk-luc reporter, luminescence; % of Δ7-dafachronic acid response. activation, % at 6.8 µM. 3,400 compounds, 61% hits. AID 743032;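 active means mean activation across triplicate tests above the threshold derived from the earlier primary screen, cut at about 5.5% in these data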;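 further: 0% = DMSO only wells and 100% = 3 µM Δ7-dafachronic acid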
Starred values were filed as active, the others as inactive. Most compounds without a hit are left out; they make up all but 4.1% or so of the library.

For C[C@@H]1COc2cc(N3CCCC3)ccc2S(=O)(=O)N1C the results were DAX1 inh-1 -0.3, hgDAF12 agonist -1.0, hcDAF12 agonist 2.4 and ssDAF-12 act -0.8.
`O=C(Nc1nc2ccccc2[nH]1)c1ccc(Br)o1` gave DAX1 inh-1 6.0*, hgDAF12 agonist 16.7*, hcDAF12 agonist 10.7*, ssDAF-12 act 1.4*, DAX1 inh-2 1.8, DAX1 conf 7.9*, SF1 AF2mut Luc 5.2*, LXR ag 1.0 and hcDAF12 conf 7.4*.
CC(=O)c1cccc(NC(=O)c2ccc(NS(C)(=O)=O)cc2)c1 was read as DAX1 inh-1 -0.3, hgDAF12 agonist -2.3, hcDAF12 agonist -1.7, ssDAF-12 act -1.1 and DAX1 inh-2 0.4.
Screening CCOc1ccc(-n2c(SCC(=O)Nc3cc(C)c(NC(=O)c4ccccc4)cc3OC)nnc2-c2ccncc2)cc1 returned DAX1 inh-1 -2.1, hgDAF12 agonist 2.2, hcDAF12 agonist -2.5 and ssDAF-12 act -0.1.
O=C(COc1ccc(F)c(Cl)c1)N[C@H]1CCCN(CC2CC2)C1 was read as hgDAF12 agonist -1.6, hcDAF12 agonist 4.5 and ssDAF-12 act -0.5.
Screening CCOc1ccc(C(=O)NCC(=O)Nc2cc(C)ccn2)cc1OCC returned DAX1 inh-1 1.3, hgDAF12 agonist 3.8, hcDAF12 agonist 1.5, ssDAF-12 act -0.6 and DAX1 inh-2 2.9.
CC(=O)c1c(C)[nH]c(C(=O)Nc2ccc(Cl)cc2)c1C was read as DAX1 inh-1 1.5, hgDAF12 agonist 9.4, hcDAF12 agonist 3.7, ssDAF-12 act 0.1 and DAX1 inh-2 1.4.
`COc1ccc(Cl)cc1-c1cc(C(=O)Nc2ccccc2)[nH]n1` gave DAX1 inh-1 3.5, hgDAF12 agonist 6.2, hcDAF12 agonist 3.5 and ssDAF-12 act 0.0.
For CCOC(=O)c1cc(-c2cccc(O)c2)oc1C the results were DAX1 inh-1 6.2*, hgDAF12 agonist 14.3*, hcDAF12 agonist 9.8*, ssDAF-12 act 3.3*, DAX1 conf 3.8*, SF1 AF2mut Luc 3.2*, LXR ag 1.0 and hcDAF12 conf 13.1*.
Screening Cc1cc(Nc2cc(F)ccc2C)n2nc(C)nc2n1 returned DAX1 inh-1 -0.2, hgDAF12 agonist -0.8, hcDAF12 agonist -0.5, ssDAF-12 act -1.4 and DAX1 inh-2 3.3.
For c1ccc2c(c1)COc1c3cc4c(cc3nn1-2)OCO4 the results were DAX1 inh-1 8.7*, hgDAF12 agonist 29.2*, hcDAF12 agonist 11.2*, ssDAF-12 act 1.2*, DAX1 inh-2 2.1, DAX1 conf 17.9*, SF1 AF2mut Luc 9.1*, LXR ag 1.4 and hcDAF12 conf 12.7*.
`O=C(Nc1nc2c(F)cc(F)cc2s1)c1ccco1` gave DAX1 inh-1 5.6*, hgDAF12 agonist 12.0*, hcDAF12 agonist 9.1*, ssDAF-12 act 0.4, DAX1 inh-2 1.2, DAX1 conf 10.8*, SF1 AF2mut Luc 6.3*, LXR ag 1.4 and hcDAF12 conf 4.9.
Screening CC(=O)Nc1ccc2c(c1)OCO2 returned DAX1 inh-1 0.3, hgDAF12 agonist -3.7, hcDAF12 agonist -0.8, ssDAF-12 act -1.1 and DAX1 inh-2 -1.2.
For COc1ccc(/C(N)=N/OC(=O)c2cccs2)cc1 the results were DAX1 inh-1 5.2*, hgDAF12 agonist 11.9*, hcDAF12 agonist 10.1*, ssDAF-12 act 4.4*, DAX1 inh-2 1.0, DAX1 conf 14.0*, SF1 AF2mut Luc 9.6*, LXR ag 1.4 and hcDAF12 conf 3.7.
`Fc1ccc(-c2nnc(-c3ccc4ccccc4c3)o2)cc1` gave DAX1 inh-1 7.0*, hgDAF12 agonist 20.3*, hcDAF12 agonist 8.0*, ssDAF-12 act 2.1*, DAX1 inh-2 1.4, DAX1 conf 10.5*, SF1 AF2mut Luc 5.2*, LXR ag 1.7 and hcDAF12 conf 12.3*.
For CCC[C@H]1[C@@H](NC(=O)Nc2ccc3c(c2)OCO3)CC[C@@]23CCCN2C(=O)CCC[C@@H]13 the results were hgDAF12 agonist 4.1, hcDAF12 agonist 2.1 and ssDAF-12 act -1.1.
For CCCCCCCCN1C(=O)[C@@H](CC(=O)NCCc2ccccc2OC)C[C@@]2(C(=O)OC)C1=C[C@H](C(C)C)O[C@@H]2C1CC1 the results were DAX1 inh-1 -1.7, hgDAF12 agonist -2.4, hcDAF12 agonist -3.0 and ssDAF-12 act -1.2.
Screening O=C(Nn1cnc2ccccc2c1=O)c1ccccc1Cl returned DAX1 inh-1 0.8, hgDAF12 agonist 2.3, hcDAF12 agonist 0.1, ssDAF-12 act -0.6 and DAX1 inh-2 2.0.
Screening O=C1CC(NCCc2ccccc2)C(=O)N1CCc1ccccc1 (centres undefined) returned DAX1 inh-1 0.2, hgDAF12 agonist 0.6, hcDAF12 agonist 1.1, ssDAF-12 act -0.9 and DAX1 inh-2 -0.5.
For FC(F)(F)c1cccc(N2CCN(C3=Nc4ccccc4Sc4ccccc43)CC2)c1 the results were DAX1 inh-1 1.1, hgDAF12 agonist 2.9, hcDAF12 agonist -3.5 and ssDAF-12 act -0.8.
`COc1c(C(=O)Nc2nnc(C3CC3)s2)csc1Cl` gave DAX1 inh-1 7.0*, hgDAF12 agonist 10.3, hcDAF12 agonist 8.1*, ssDAF-12 act 2.1*, DAX1 inh-2 2.0, DAX1 conf 6.2*, SF1 AF2mut Luc 9.1*, LXR ag 0.6 and hcDAF12 conf 9.5*.
Nn1nnc2ccccc21 was read as DAX1 inh-1 0.6, hgDAF12 agonist 7.7, hcDAF12 agonist 0.6, ssDAF-12 act -0.6 and DAX1 inh-2 1.6.
Screening COc1ccccc1NC(CC(=O)c1ccccc1)C(=O)OCC(=O)c1ccc(C)c(C)c1 (centres undefined) returned DAX1 inh-1 7.8*, hgDAF12 agonist 22.2*, hcDAF12 agonist 17.5*, ssDAF-12 act 3.3*, DAX1 inh-2 3.0, DAX1 conf 21.2*, SF1 AF2mut Luc 8.1*, LXR ag 1.5 and hcDAF12 conf 11.9*.
